Screening results deposited in PubChem BioAssay by University of Kansas High Throughput Screening Laboratory.
Pf apPOL block: Pf-apPOL inhibitors, biochemical, fluorescence; Plasmodium falciparum apicoplast DNA polymerase (apPOL); Recombinant Pf-apPOL, molecular beacon fluorescence, 1.5 h; inhibition, % at 10 µM; hit rate 0.25% among 210,000
mHTT-CaM PPI inh: mutant huntingtin-calmodulin interaction inhibitors – biochemical, AlphaScreen, primary screen. hit rate 3.6% among 190,000. AlphaScreen His-mHTT/GST-CaM binding, luminescence. P42858. inhibition, % at 15 µM
A number is an active result; . = inactive; / = no result given. This is a sample that favours compounds with a hit; in the whole collection about 3.6% have one here. No stated cut-off is given here; in the data, active means inhibition above about 50%; inactive means the rest.

SMILES	Pf apPOL block	mHTT-CaM PPI inh
CCC(C)NC(=O)CSc1nc2n[nH]c(C)c2c(=N)n1-c1ccc(C)cc1 (stereo not drawn)	.	54
CCC1(CC)C(=O)N(C)C(=O)NC1=NCc1ccc(OC)cc1	.	.
O=C(CN1C(=O)C(c2ccccc2)=NC12CCCCC2)Nc1ccc(F)c(Cl)c1	.	.
COc1ccc(Cl)cc1C(=O)Nc1ccc2c(c1)C(=O)NCCO2	.	.
O=C1CCC(OCc2ccccc2)CCN1[C@H](CSc1ccccc1)Cc1ccccc1 (stereo partly drawn)	.	52.8
NS(=O)(=O)c1ccc(C23CC4CC(CC(C4)C2)C3)cc1	.	.
CN(Cc1ccoc1)C(=O)Nc1ccccc1	.	.
CC1(C)C(C=C(Cl)Cl)C1C(=O)Nc1ccc(S(N)(=O)=O)cc1 (stereo not drawn)	.	.
NC(=O)c1c(Nc2ccccc2Cl)sc(C(=O)c2ccccc2)c1N	.	86.0
COc1ccc(C(=O)Nc2c3c(nn2-c2cccc(C)c2)CSC3)cc1OC	.	.
CCCCC[C@H](C)N1C[C@H](COCc2ccccc2)Oc2cc(N3CC[C@@H](N(C)C)C3)ccc2S1(=O)=O	.	100.2
O=C(NCCc1c[nH]c2ccccc12)C1CCc2nc(N3CCCC3)ncc2C1 (stereo not drawn)	.	53.8
Fc1ccc(-n2cccc2)cc1Cl	/	.
COc1ccc(OC)c(NC(=O)c2c(NCc3ccncc3)sc3c2CCC3)c1	.	88
[O-]c1n[n+](-c2ccccc2)no1	/	.
COc1ccc(CNC(=O)C2CC(=O)N(c3ccc4oc(C)nc4c3)C2)cc1OC (stereo not drawn)	.	.
O[C@H]1C[C@H](c2ccccc2)N(CC2CCCCC2)C[C@@H]1n1cc(-c2ccc(F)cc2)nn1	.	55
CC(=O)N1CCc2sc(C(=O)N3CCN(c4ccccc4F)CC3)cc2C1	.	.
CC(C)CC(=O)Nc1nnc2ccccn12	.	.
C[C@@]12CCC=C[C@H]1[C@H](c1cccc([N+](=O)[O-])c1)N(Cc1ccccc1)C2=O	.	.
COc1cccc(C2=NC(c3ccc(F)cc3)NC(c3ccc(OC)cc3O)C2)c1 (stereo not drawn)	.	53
O=C(NCCc1ccccn1)C1CCN(c2cc(N3CCOCC3)ncn2)CC1	.	.
Cc1ccc(N2C(=O)c3ccccc3NC23C(=O)Nc2ccccc23)cc1 (stereo not drawn)	.	.
Cc1ccc(Cl)cc1N1CCN(CC(O)COc2ccccc2[N+](=O)[O-])CC1 (stereo not drawn)	.	90.8
CC(C(=O)N1CCCc2c1c(=O)oc1ccc(OCc3ccccc3)cc21)N1CCCCCC1 (stereo not drawn)	.	.
SMILES	Pf apPOL block	mHTT-CaM PPI inh
COc1ccccc1N1CCN(C(=O)c2ccc(-c3cccnc3)nc2)CC1	.	.
COc1cc(-c2noc(C)c2C#Cc2ccc(N)cc2)cc(OC)c1OC	.	.
CC1CCCN(C(=O)c2cc3c(n2C)CCN(Cc2ccc(F)cc2)C3)C1 (stereo not drawn)	.	58
Cc1ccccc1NC(=O)C1CCN(c2cc(N3CCCC3)ncn2)CC1	.	.
O=C(c1nccc2ccccc12)N1CCCCC1c1nc(C2CC2)no1 (stereo not drawn)	.	.
Clc1cc(Cl)cc(Nc2nc(-c3ccccc3)cs2)c1	.	96.4
O=C(Nc1ccccc1)N1CCC(N2CCN(Cc3ccc(F)cc3)C2=O)CC1	.	.
CCCCN(CC)S(=O)(=O)c1ccc(F)c(C(=O)Nc2cc(Cl)ccc2OC)c1	.	.
CN(CCc1ccccc1)c1cc2c(c3c1ccn3C)C1CCC2O1 (stereo not drawn)	.	99
Cc1nc(SCCC(=O)O)[nH]c(=O)c1C	.	.
Cc1c(NC(=S)Nc2ccc(Cl)c(Cl)c2)cc2c(c1N)C(C)(C)CC2(C)C	.	/
CCCCC(=O)NC(c1ccco1)c1cc(Cl)c2cccnc2c1O (stereo not drawn)	.	66
CC(=O)Nc1ccc(Nc2nc(-c3c(C)nc4cc(C)ccn34)cs2)cc1	.	.
Cc1nc(C)c2c(n1)N(CC1CCCO1)C(=O)CC2 (stereo not drawn)	.	.
Cc1ccc(-c2c([C@H]3[C@@H]4C=CCC[C@@]4(C)C(=O)N3Cc3ccccc3)ccc3ccccc23)cc1	.	.
Cn1nc(C(=O)NCc2ccc(F)cc2)c2c1CCN(C(=O)c1ccccc1F)C2	.	82.0
COc1cc(/C=C2/C(=O)N(c3ccccc3)N=C2C)ccc1OCc1ccccc1	.	.
O=c1oc2cc([N+](=O)[O-])ccc2nc1C=C(O)c1cccs1	.	.
Cc1cc(C)nc(SCC(=O)c2ccc(C(C)C)cc2)n1	.	.
OC[C@@H]1[C@@H](c2ccc(Cl)cc2)C(c2cccc(Cl)c2)=NN1c1ccccc1	.	74.1
COc1ccccc1N1CCN(C(=O)c2ccc(C)cc2)C(C)C1=O (stereo not drawn)	.	.
NC(=O)c1c(NC(=O)C2CCCN(C(=O)Cc3ccccc3F)C2)sc2c1CCCC2 (stereo not drawn)	.	.
Cc1ccc(CNC(=O)c2cnn3c(C)c(Cc4cccc(Cl)c4)c(C)nc23)cc1	.	.
CSc1ccc(NC(=O)N2CCc3c(c(-c4nc(C)no4)nn3C)C2)cc1	.	.
COc1cccc(NC(=O)N2CCC3(CC2)Nc2cc(F)ccc2-n2cccc23)c1	.	.
SMILES	Pf apPOL block	mHTT-CaM PPI inh
COC(=O)c1ccccc1C(=O)N1CCC(c2nnc(-c3ccco3)o2)CC1	.	.
CCOc1ccc(Nc2cc(N3CCOCC3)c3noc4c3c2C(=O)c2ccccc2-4)cc1	.	.
COc1ccc(C(=O)C[n+]2cc(Br)cc3ccccc32)cc1[N+](=O)[O-]	.	.
CCc1cc(C(=O)N2CCN(c3cc(C)ccc3C)CC2)nc2ccnn12	.	54
C=CCOc1ccc(C=Nc2ccc(C(C)C)cc2)c(O)c1	.	.
CCOc1ccc2c(c1)-c1c(ssc1=S)C(C)(C)N2C	/	97
Cc1ccc(S(=O)(=O)N2CCc3nc(NC(=O)c4c(F)cccc4F)sc3C2)cc1	.	.
COc1ccc(C(=O)N2CCC(n3nc(-c4ccsc4)ccc3=O)CC2)cc1	.	98.5
O=C(c1cccn2c(=O)c3cc(Cl)ccc3nc12)N1CCc2ccccc2C1	.	62.0
Cc1ccc(CN2CCC(CNC(=O)c3ccc4c(c3)NC(=O)C3CCCCN43)CC2)cc1 (stereo not drawn)	.	.
NC(=S)NN=Cc1ccccc1O	.	84.6
CC(C)C(=O)NC(c1ccco1)c1ccc2cccnc2c1O (stereo not drawn)	.	100
Cc1ccsc1C(=O)N1CCCN(C2CCN(Cc3ccc(F)cc3)C2=O)CC1 (stereo not drawn)	.	64.1
COc1nccnc1NC1CCN(C(=O)c2ccsc2)CC1	.	.
O=C(Nc1nnc(C2CC(=O)N(c3ccccc3)C2)o1)c1cccs1 (stereo not drawn)	.	55.5
C[C@H](c1ccccc1)N1C[C@@H](COCc2ccccc2)Oc2cc(N3CC[C@H](N(C)C)C3)ccc2S1(=O)=O	.	.
COc1ccc(-c2csc(NCc3ccccc3)n2)cc1	/	.
COc1ccc(-c2nc3ccc(C)cn3c2NC(=O)C2CCCCC2)cc1	.	.
CC(=O)Nc1ccc(S(=O)(=O)NCCC2CCN(C(=O)c3ccc(F)cc3)CC2)cc1	.	.
O=C(Nc1nnc(-c2ccco2)o1)c1ccc([N+](=O)[O-])cc1	.	.
